{
  "source": "PubChem BioAssay (NCATS)",
  "note": "Records with an inconclusive call do not appear. A number with no mark means an inactive call. Activity calls are given as the source filed them. Calls come from the whole dose curve; as a rule, active = well fitted inhibition curve with a large enough effect; inconclusive = small, poorly fitted or top-dose-only effect; inactive = flat fitted curve, though single readings scatter. % is set by controls: 0 for no effect and ±100 for the full control effect.",
  "data": [
    {"target": "Calcium and integrin-binding protein 1 (Homo sapiens) (UniProt Q99828)", "sequence (Q99828 whole entry, looked up)": "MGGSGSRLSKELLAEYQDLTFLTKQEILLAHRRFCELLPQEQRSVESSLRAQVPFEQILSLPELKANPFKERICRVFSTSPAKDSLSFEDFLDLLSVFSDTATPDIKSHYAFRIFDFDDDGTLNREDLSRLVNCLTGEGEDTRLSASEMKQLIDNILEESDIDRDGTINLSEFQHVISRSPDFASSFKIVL", "experiment": "Primary qHTS for Identification of Calcium Integrin Binding Protein 1 (CIB1) Competitor (AID 1508620);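 note: GST tagged CIB1 binding a fluorescein labelled alphaIIb integrin peptide tracer; top concentration of the series differs between compounds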", "details": "CIB1-GST / FITC-alphaIIb peptide fluorescence polarization; series mostly up to 114 µM; activity change, negative = inhibition: at the top concentration", "in_short": "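Fluorescence polarization competition: CIB1-GST (1 uM final) preincubated with compound 15 min at room temperature, then FITC-labeled alphaIIb peptide (100 nM final) added for another 15 min. Polarization read at Ex 480/Em 540.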", "units": {"activity change, negative = inhibition": "%"}, "values": [
      {"smiles": "COc1cc(OC)cc(-c2nnc3n2N=C(c2cc(OC)ccc2OC)CS3)c1", "activity change, negative = inhibition": 1.56},
      {"smiles": "Cn1ccc2cc(-c3ccc4ncnc(NCc5ccc6c(c5)OCO6)c4c3)ccc21", "activity change, negative = inhibition": 4.76},
      {"smiles": "c1cc2c(cc1CNc1ccc(N3CCOCC3)cc1)OCO2", "activity change, negative = inhibition": -1.28},
      {"smiles": "Cc1ccnc(NC(=S)NC2CCCN(c3cccc(C(F)(F)F)c3)C2)c1", "note": "(stereo not given)", "activity change, negative = inhibition": 2.44},
      {"smiles": "C[C@@H](O)c1ccc(-c2ccc3ncnc(NCc4cccs4)c3c2)o1", "Potency": "inactive"},
      {"smiles": "CN(Cc1cccs1)c1ncnc2ccc(-c3ccc4cn(C)nc4c3)cc12", "activity change, negative = inhibition": -5.26},
      {"smiles": "COc1ccc(C2Nc3ccccc3C(=O)N2Cc2ccccc2)cc1COc1ccc(Cl)cc1", "note": "(stereo not given)", "activity change, negative = inhibition": 0.365},
      {"smiles": "O=C1CCCC2=C1C(c1cccc(Cl)c1)N=C(Nc1nc3ccccc3o1)N2", "note": "(stereo not given)", "activity change, negative = inhibition": -1.97},
      {"smiles": "COC(=O)c1ccccc1S(=O)(=O)Nc1cc(=O)c2ccccc2[nH]1", "activity change, negative = inhibition": -2.79},
      {"smiles": "CCOC(=O)C1CCN(C(=O)C(C)(C)NC(=O)Nc2ccc3ccccc3c2)CC1", "activity change, negative = inhibition": -18.8},
      {"smiles": "CCc1ccc(NC(=O)C(=O)NNC(=O)Cc2ccc(Cl)c(Cl)c2)cc1", "activity change, negative = inhibition": -5.49},
      {"smiles": "O=C(Nc1ccc2c(c1)CCC2)Nc1nnc(-c2ccncc2)s1", "activity change, negative = inhibition": 0.762},
      {"smiles": "CCOC(=O)c1ccc2c(c1)c(C(C)=O)c(C)n2-c1ccc(OC)cc1", "activity change, negative = inhibition": -1.8},
      {"smiles": "CC(=O)NC(c1ccco1)c1cc(Br)c2cccnc2c1O", "note": "(stereo not given)", "activity change, negative = inhibition": -20.8},
      {"smiles": "CC(=O)Nc1sc2c(c1-c1nccs1)CCNC2", "activity change, negative = inhibition": 7.87},
      {"smiles": "CN(C)C(=O)C1CCN(c2nc(-c3ccc(Br)cc3)cs2)CC1", "activity change, negative = inhibition": -0.667},
      {"smiles": "CCNC(=O)c1ccc(-c2ccc3ncnc(NCc4nc(C)cs4)c3c2)o1", "activity change, negative = inhibition": -16},
      {"smiles": "CN1CCOc2cc(S(=O)(=O)N3CCN(S(=O)(=O)c4c(F)cccc4F)CC3)cnc21", "activity change, negative = inhibition": 5.26},
      {"smiles": "CC(C)(C)OC(=O)n1c2ccsc2c2cnn(Cc3ccccc3F)c(=O)c21", "activity change, negative = inhibition": -2.96},
      {"smiles": "c1coc(-c2ccc3ncnc(NCc4cccs4)c3c2)c1", "activity change, negative = inhibition": -14.8},
      {"smiles": "Fc1ccc(-c2ccc(Nc3nc(-c4ccncc4)nc4ccccc34)cc2F)c(F)c1", "activity change, negative = inhibition": 1.48},
      {"smiles": "FC(F)(F)c1ccc(CSc2nc3ncc(Br)cc3[nH]2)cc1", "activity change, negative = inhibition": 5.35},
      {"smiles": "CNc1cc2c(cc1S(=O)(=O)Nc1ccc(C)c(C)c1)CCC(=O)N2", "activity change, negative = inhibition": -1.6},
      {"smiles": "Cc1ccc(S(=O)(=O)N2CCN(S(=O)(=O)c3ccc4c(c3)OCCO4)CC2)cc1", "activity change, negative = inhibition": -4.36},
      {"smiles": "CCOc1ccc(CCNC(=O)c2cc3c(s2)CCC3)cc1OCC", "activity change, negative = inhibition": 19.4},
      {"smiles": "COc1ccc(C2Nc3ccccc3C(=O)N2Cc2ccccc2)cc1COc1cccc(Cl)c1", "note": "(stereo not given)", "activity change, negative = inhibition": -1},
      {"smiles": "CSc1ccc(-c2cnc(N3CCC(C(N)=O)CC3)s2)cc1", "activity change, negative = inhibition": 1.58},
      {"smiles": "Cc1cnc(-c2ccccc2CO)nc1NCc1ccc(-c2cccnc2)cc1", "activity change, negative = inhibition": 0.376},
      {"smiles": "O=C1CCCC2=C1C(c1[nH]ncc1Cl)N=C(Nc1nc3c(Cl)cccc3o1)N2", "note": "(stereo not given)", "activity change, negative = inhibition": -2.81},
      {"smiles": "COc1ccc(C2C3=C(N=CN(CCN4CCOCC4)C3N)Oc3ccccc32)cc1OC", "note": "(stereo not given)", "activity change, negative = inhibition": -0.303},
      {"smiles": "CNC(=O)C1=C(C)NC(Nc2nc3ccccc3o2)=NC1c1[nH]ncc1Cl", "note": "(stereo not given)", "activity change, negative = inhibition": -13.9},
      {"smiles": "CCOC(=O)c1ccc(-c2ccc3ncnc(NCCc4cnc[nH]4)c3c2)o1", "activity change, negative = inhibition": 5.47},
      {"smiles": "O=C(Cc1ccc(Cl)c(Cl)c1)Nc1ccc([S+](=O)([O-])Nc2ncn[nH]2)cc1", "activity change, negative = inhibition": -10.3},
      {"smiles": "O=C(Cc1ccccc1)Nc1nnc(-c2ccncc2)s1", "activity change, negative = inhibition": 2.43},
      {"smiles": "CN1CCN(c2cccc(CNc3nn4c(=O)c5ccccc5nc4s3)c2)CC1", "activity change, negative = inhibition": -14},
      {"smiles": "Cc1cc2c(s1)c1cnn(Cc3ccccc3Br)c(=O)c1n2C", "activity change, negative = inhibition": 7.06},
      {"smiles": "Clc1ccc(CN(CCCNc2ncnc(NCCCc3cnc[nH]3)n2)c2ccc(Br)cn2)cc1Cl", "activity change, negative = inhibition": 2.63},
      {"smiles": "Fc1cc(Nc2nc(-c3ccncc3)nc3ccccc23)ccc1-n1cncn1", "Potency": "inactive"},
      {"smiles": "Cc1cc2c(s1)c1cnn(Cc3c(F)cccc3F)c(=O)c1n2C", "activity change, negative = inhibition": 1.81},
      {"smiles": "O=C(Nc1cccnc1)c1cccs1", "activity change, negative = inhibition": -5.85}
    ]}
  ]
}
